Measured values taken from PubChem BioAssay (NCI).
The panel holds about 79,000 compounds, 15% with a hit somewhere; the sample as a whole holds those more often. Calls of active or inactive are those of the source. No stated cut-off is given here; in the data, active means growth inhibition above about 70%; inactive means the rest.

How the values were obtained:
[1] = NCI Yeast Anticancer Drug Screen. Data for the rad52 strain (AID 147);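 further: 0% = growth of vehicle-treated control cultures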; settings: S. cerevisiae rad52 mutant growth inhibition, hits give high values
In short: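 Here a repair-compromised yeast strain receives each compound; its growth is then quantified and normalised to vehicle-only controls.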

[2] = NCI Yeast Anticancer Drug Screen. Data for the wt1 strain (AID 149);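 further: 0% = growth of vehicle-treated wt1 cultures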; settings: S. cerevisiae wt1 strain (SPY 50644) growth inhibition, hits give high values
In short: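 The wt1 strain was treated with compounds, and growth was compared with vehicle-treated cultures to give inhibition.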

[3] = NCI Yeast Anticancer Drug Screen. Data for the rad50EPP+ strain (AID 151);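 further: 0% = growth of vehicle-treated control cultures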; settings: S. cerevisiae rad50 mutant strain, hits give high values
In short: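 Read-out is yeast growth inhibition relative to vehicle; cells used were the rad50EPP+ strain.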

[4] = NCI Yeast Anticancer Drug Screen. Data for the rad50 strain (AID 155);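 further: 0% = growth of vehicle-only cultures of the same strain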; settings: S. cerevisiae rad50 strain growth inhibition, hits give high values
In short: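 Cells are treated with compound, grown, and their growth is then scored against vehicle-only cultures of the same repair-deficient yeast strain.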

[5] = NCI Yeast Anticancer Drug Screen. Data for the mec2-1 strain (AID 157); settings: S. cerevisiae mec2-1 strain, hits give high values
In short: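 Using mec2-1 yeast: add compound, measure growth, express inhibition versus vehicle-treated cultures.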

[6] = NCI Yeast Anticancer Drug Screen. Data for the sgs1 mgt1 strain (AID 161);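 further: 0% = growth of cultures given vehicle only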; settings: S. cerevisiae sgs1 mgt1 strain, hits give high values
In short: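 This yeast growth screen uses a strain with defined DNA-repair lesions; compound-treated growth is compared with vehicle-treated growth.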

[7] = NCI Yeast Anticancer Drug Screen. Data for the CLN2oe strain (AID 163);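 further: 0% = growth of vehicle-only control cultures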; settings: S. cerevisiae CLN2oe strain, hits give high values
In short: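 Whole-cell yeast growth assay. A strain engineered for altered cell-cycle control received compound, and inhibition relative to vehicle-treated cultures was recorded.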

[8] = NCI Yeast Anticancer Drug Screen. Data for the cln2 rad14 strain (AID 165);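 further: 0% = growth equal to vehicle treated cultures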; settings: S. cerevisiae cln2 rad14 strain, hits give high values
In short: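 Yeast strain cln2 rad14, bearing defects in cell cycle control and DNA repair, serves as the test system; values reflect growth inhibition compared with vehicle.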

[9] = NCI Yeast Anticancer Drug Screen. Data for the bub3 strain (AID 167); settings: S. cerevisiae bub3 mutant strain, hits give high values
In short: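 Part of a panel of yeast mutants defective in DNA damage repair or cell cycle regulation. Each strain is grown with compound, and inhibition is calculated relative to solvent-treated cultures.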

[10] = NCI Yeast Anticancer Drug Screen. Data for the wt2 strain (AID 169);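 further: 0% = growth of vehicle-treated yeast cultures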; settings: S. cerevisiae wt2 strain growth inhibition, hits give high values
In short: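 Treated yeast vs. vehicle-treated yeast: growth inhibition determined.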

[11] = NCI Yeast Anticancer Drug Screen. Data for the mlh1 strain (AID 171);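 further: 0% = growth of vehicle-treated control cultures of the same strain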; settings: S. cerevisiae mlh1 strain growth inhibition, hits give high values
In short: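 A yeast strain with a defined genetic lesion serves as the test organism. Cultures receive compound or vehicle, and growth is measured.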

[12] = NCI Yeast Anticancer Drug Screen. Data for the sgs1 strain (AID 173);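 further: 0% = growth of vehicle-only control cultures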; settings: S. cerevisiae sgs1 mutant, hits give high values
In short: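 A genetically defined yeast mutant is incubated with the test compound, and its growth is compared to that of the same strain given vehicle.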

[13] = NCI Yeast Anticancer Drug Screen. Data for the mlh1 rad18 strain (AID 175); settings: S. cerevisiae mlh1 rad18 strain growth inhibition, hits give high values
In short: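 Steps: expose repair-defective yeast to compound; measure growth; express inhibition against vehicle-treated controls.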

[14] = NCI Yeast Anticancer Drug Screen. Data for the rad18 strain (AID 177); settings: S. cerevisiae rad18 mutant growth inhibition, hits give high values
In short: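 Measured value is growth inhibition of a yeast strain bearing a DNA repair alteration, referenced to vehicle-treated cells.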

[15] = NCI Yeast Anticancer Drug Screen. Data for the rad14 strain (AID 159);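 further: 0% = growth of vehicle-treated control cultures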; settings: S. cerevisiae rad14 strain growth inhibition, hits give high values
In short: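 Readout: yeast growth inhibition, referenced to vehicle-only cultures. Strain bears a defined alteration in DNA damage repair.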

[16] = at 5.0 µM (retest, dose inferred, filed as 0.5)
[17] = at 50.0 µM (retest, dose inferred, filed as 5.0)

Measured: growth inhibition

COc1cc(C(C)(C)C)cc(OC)c1C(O)(c1c(OC)cc(C(C)(C)C)cc1OC)c1c(OC)cc(C(C)(C)C)cc1OC
active: [1]; at 11.0 µM 88% | [1]; at 33.0 µM 92% | [1]; at 100.0 µM 84% | [2]; at 11.0 µM 93% | [2]; at 33.0 µM 94% | [2]; at 100.0 µM 91% | [3]; at 11.0 µM 87% | [3]; at 33.0 µM 92% | [3]; at 100.0 µM 83% | [4]; at 11.0 µM 92% | [4]; at 33.0 µM 93% | [4]; [17] 94% | [4]; at 50.0 µM 78% | [4]; at 100.0 µM 88% | [5]; [16] 81% | [5]; at 11.0 µM 90% | [5]; at 33.0 µM 94% | [5]; [17] 96% | [5]; at 50.0 µM 79.7% | [5]; at 100.0 µM 90% | [6]; [17] 97% | [6]; at 50.0 µM 80.1% | [7]; at 11.0 µM 87% | [7]; at 33.0 µM 93% | [7]; at 100.0 µM 89% | [8]; [17] 96% | [8]; at 50.0 µM 77.3% | [9]; [16] 76% | [9]; at 11.0 µM 92% | [9]; at 33.0 µM 94% | [9]; [17] 96% | [9]; at 50.0 µM 75.8% | [9]; at 100.0 µM 85% | [10]; at 11.0 µM 92% | [10]; at 33.0 µM 94% | [10]; at 100.0 µM 82% | [11]; at 11.0 µM 89% | [11]; at 33.0 µM 94% | [11]; at 100.0 µM 88% | [12]; at 11.0 µM 95% | [12]; at 33.0 µM 95% | [12]; at 100.0 µM 89% | [13]; [17] 93% | [13]; at 50.0 µM 76.1% | [14]; at 11.0 µM 93% | [14]; at 33.0 µM 94% | [14]; at 100.0 µM 87%
inactive: [1]; at 1.2 µM -10% | [1]; at 3.7 µM 33% | [2]; at 1.2 µM 4% | [2]; at 3.7 µM 42% | [3]; at 1.2 µM -1% | [3]; at 3.7 µM 14% | [4]; at 1.2 µM 25% | [4]; at 3.7 µM 30% | [4]; [16] 33% | [5]; at 1.2 µM -22% | [5]; at 3.7 µM 32% | [6]; [16] 13% | [7]; at 1.2 µM 31% | [7]; at 3.7 µM 45% | [8]; [16] 47% | [9]; at 1.2 µM -25% | [9]; at 3.7 µM 44% | [10]; at 1.2 µM -17% | [10]; at 3.7 µM 15% | [11]; at 1.2 µM -19% | [11]; at 3.7 µM -12% | [12]; at 1.2 µM -3% | [12]; at 3.7 µM 4% | [13]; [16] 15% | [14]; at 1.2 µM -4% | [14]; at 3.7 µM 10%

O=C1C=CC(=O)N1c1ccc(Br)cc1Cl
inactive: [4]; [16] 15% | [4]; [17] 51% | [5]; [16] 44% | [5]; [17] 42% | [7]; at 1.2 µM 63% | [13]; [16] 22% | [13]; [17] 42%
active: [1]; at 1.2 µM 91% | [1]; at 3.7 µM 101% | [1]; at 11.0 µM 99% | [1]; at 33.0 µM 99% | [1]; at 100.0 µM 99% | [4]; at 1.2 µM 99% | [4]; at 3.7 µM 101% | [4]; at 11.0 µM 100% | [4]; at 33.0 µM 100% | [4]; at 50.0 µM 92.2% | [4]; at 100.0 µM 99% | [5]; at 1.2 µM 97% | [5]; at 3.7 µM 101% | [5]; at 11.0 µM 100% | [5]; at 33.0 µM 99% | [5]; at 50.0 µM 93.7% | [5]; at 100.0 µM 99% | [15]; at 1.2 µM 99% | [15]; at 3.7 µM 102% | [15]; at 11.0 µM 100% | [15]; at 33.0 µM 100% | [15]; at 100.0 µM 100% | [6]; [16] 101% | [6]; [17] 98% | [7]; at 3.7 µM 101% | [7]; at 11.0 µM 99% | [7]; at 33.0 µM 99% | [7]; at 100.0 µM 99% | [9]; at 1.2 µM 98% | [9]; at 3.7 µM 101% | [9]; [16] 101% | [9]; at 11.0 µM 99% | [9]; at 33.0 µM 100% | [9]; [17] 98% | [9]; at 100.0 µM 99% | [10]; at 1.2 µM 76% | [10]; at 3.7 µM 101% | [10]; at 11.0 µM 99% | [10]; at 33.0 µM 99% | [10]; at 100.0 µM 99% | [11]; at 1.2 µM 96% | [11]; at 3.7 µM 101% | [11]; at 11.0 µM 100% | [11]; at 33.0 µM 97% | [11]; at 100.0 µM 99% | [12]; at 1.2 µM 92% | [12]; at 3.7 µM 102% | [12]; at 11.0 µM 99% | [12]; at 33.0 µM 99% | [12]; at 100.0 µM 99% | [13]; at 50.0 µM 92.7%

CCOC(=O)C1=C(C)NC(C)=C(C(=O)OCC)C1c1ccc(Cl)cc1
active: [1]; at 11.0 µM 92% | [1]; at 33.0 µM 78% | [1]; at 100.0 µM 92% | [2]; at 100.0 µM 94% | [4]; [16] 98% | [4]; at 11.0 µM 93% | [4]; at 33.0 µM 88% | [4]; [17] 100% | [4]; at 50.0 µM 90.2% | [4]; at 100.0 µM 89% | [5]; [16] 99% | [5]; at 11.0 µM 70% | [5]; at 33.0 µM 70% | [5]; [17] 99% | [5]; at 50.0 µM 91.5% | [5]; at 100.0 µM 92% | [15]; at 11.0 µM 85% | [15]; at 33.0 µM 82% | [15]; at 100.0 µM 93% | [6]; [17] 98% | [8]; [17] 98% | [9]; at 11.0 µM 85% | [9]; at 33.0 µM 81% | [9]; [17] 98% | [9]; at 100.0 µM 93% | [11]; at 33.0 µM 84% | [11]; at 100.0 µM 92% | [12]; at 11.0 µM 73% | [12]; at 33.0 µM 89% | [12]; at 100.0 µM 95% | [13]; [16] 100% | [13]; [17] 100% | [13]; at 50.0 µM 90.2% | [14]; at 11.0 µM 93% | [14]; at 33.0 µM 89% | [14]; at 100.0 µM 92%
inactive: [1]; at 1.2 µM -13% | [1]; at 3.7 µM 6% | [2]; at 1.2 µM -23% | [2]; at 3.7 µM -10% | [2]; at 11.0 µM 33% | [2]; at 33.0 µM 60% | [3]; at 1.2 µM 6% | [3]; at 3.7 µM 4% | [3]; at 11.0 µM 16% | [3]; at 33.0 µM 0% | [3]; at 100.0 µM -8% | [4]; at 1.2 µM 14% | [4]; at 3.7 µM 35% | [5]; at 1.2 µM -9% | [5]; at 3.7 µM -5% | [15]; at 1.2 µM -14% | [15]; at 3.7 µM -6% | [6]; [16] -1% | [8]; [16] 27% | [9]; at 1.2 µM 20% | [9]; at 3.7 µM 44% | [9]; [16] 47% | [11]; at 1.2 µM -27% | [11]; at 3.7 µM -9% | [11]; at 11.0 µM 44% | [12]; at 1.2 µM 13% | [12]; at 3.7 µM 19% | [14]; at 1.2 µM 4% | [14]; at 3.7 µM 14%
